Measured values reported in the supplement of paper PMC11732987, “Enantioselective OTUD7B fragment discovery through chemoproteomics screening and high-throughput optimisation” (Communications Chemistry, 2025).

How the values were obtained:
Assay in all cases: log2 ratio of Biotin-Ahx-Ub-VS probe labelling (fragment/DMSO); higher = less target engagement (more negative = stronger competition), active = hit call of the paper (q ≤ 0.05, log2 ratio ≤ -1)
Conditions in all cases: compound concentration: 200 uM; treatment time: 3 h
[1] = molecular target: T1, USP42 (UniProt Q9H9J4)
T1 sequence (whole entry): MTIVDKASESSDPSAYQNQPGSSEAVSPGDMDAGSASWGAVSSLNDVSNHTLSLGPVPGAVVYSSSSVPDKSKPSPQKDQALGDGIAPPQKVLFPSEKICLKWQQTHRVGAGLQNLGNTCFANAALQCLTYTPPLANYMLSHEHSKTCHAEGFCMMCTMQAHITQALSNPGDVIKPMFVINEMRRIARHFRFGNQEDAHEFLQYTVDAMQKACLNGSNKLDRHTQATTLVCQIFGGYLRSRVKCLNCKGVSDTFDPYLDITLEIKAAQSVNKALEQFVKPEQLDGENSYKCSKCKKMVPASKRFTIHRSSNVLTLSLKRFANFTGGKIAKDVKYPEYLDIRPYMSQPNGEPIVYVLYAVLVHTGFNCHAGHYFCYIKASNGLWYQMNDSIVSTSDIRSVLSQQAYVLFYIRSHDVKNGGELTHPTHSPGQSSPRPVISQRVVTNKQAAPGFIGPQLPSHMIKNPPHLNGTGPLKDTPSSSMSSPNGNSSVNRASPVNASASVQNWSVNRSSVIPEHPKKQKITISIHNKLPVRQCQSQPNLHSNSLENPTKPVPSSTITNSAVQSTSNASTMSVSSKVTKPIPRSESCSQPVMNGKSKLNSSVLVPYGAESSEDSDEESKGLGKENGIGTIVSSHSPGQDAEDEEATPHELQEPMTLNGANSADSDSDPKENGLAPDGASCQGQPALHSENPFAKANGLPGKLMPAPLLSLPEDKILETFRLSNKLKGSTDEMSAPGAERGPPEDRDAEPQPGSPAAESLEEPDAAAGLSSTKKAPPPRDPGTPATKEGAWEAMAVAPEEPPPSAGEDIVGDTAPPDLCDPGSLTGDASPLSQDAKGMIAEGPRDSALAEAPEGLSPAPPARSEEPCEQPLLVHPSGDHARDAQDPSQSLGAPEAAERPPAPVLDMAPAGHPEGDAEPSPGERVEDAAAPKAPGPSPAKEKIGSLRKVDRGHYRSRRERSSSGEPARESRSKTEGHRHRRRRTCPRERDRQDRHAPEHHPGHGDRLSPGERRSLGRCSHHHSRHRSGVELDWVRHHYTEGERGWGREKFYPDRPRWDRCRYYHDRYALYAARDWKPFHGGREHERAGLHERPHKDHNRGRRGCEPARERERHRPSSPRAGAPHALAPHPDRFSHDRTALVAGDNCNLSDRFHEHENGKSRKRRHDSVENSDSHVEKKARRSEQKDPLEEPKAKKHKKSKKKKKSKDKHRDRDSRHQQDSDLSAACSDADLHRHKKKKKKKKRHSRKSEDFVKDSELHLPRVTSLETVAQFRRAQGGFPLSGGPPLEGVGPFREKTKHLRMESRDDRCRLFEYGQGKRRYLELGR
How it was run: (§1)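 Labelled DUBs from HEK293T lysate were NeutrAvidin-enriched, digested with LysC and trypsin, and run by diaPASEF LC-MS/MS. Before that, each 495 µg sample in Tris/CHAPS/IGEPAL buffer with protease inhibitors was treated in triplicate with fragment at 200 µM or vehicle for 3 h, then with Biotin-Ahx-Ub-VS at 0.5 µM final for 1 h. Values are average log2 ratios of fragment over vehicle by unpaired t-test, based on global-median-normalised Spectronaut label-free quantities from proteins with ≥2 unique peptides.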

[2] = molecular target: USP46 (UniProt P62068)
Sequence of USP46 (P62068 whole entry): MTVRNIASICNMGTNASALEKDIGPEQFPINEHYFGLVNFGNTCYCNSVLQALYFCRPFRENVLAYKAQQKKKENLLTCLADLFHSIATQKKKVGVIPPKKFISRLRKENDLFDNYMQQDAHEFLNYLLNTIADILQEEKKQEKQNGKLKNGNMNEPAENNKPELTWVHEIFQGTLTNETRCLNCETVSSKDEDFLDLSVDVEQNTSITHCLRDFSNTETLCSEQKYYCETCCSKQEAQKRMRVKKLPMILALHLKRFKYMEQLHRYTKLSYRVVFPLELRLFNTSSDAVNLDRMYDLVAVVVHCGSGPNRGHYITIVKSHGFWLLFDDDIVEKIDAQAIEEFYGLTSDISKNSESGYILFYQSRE
How it was run: as §1

[3] = molecular target: T2, USP47 (UniProt Q96K76)
T2 sequence (whole entry): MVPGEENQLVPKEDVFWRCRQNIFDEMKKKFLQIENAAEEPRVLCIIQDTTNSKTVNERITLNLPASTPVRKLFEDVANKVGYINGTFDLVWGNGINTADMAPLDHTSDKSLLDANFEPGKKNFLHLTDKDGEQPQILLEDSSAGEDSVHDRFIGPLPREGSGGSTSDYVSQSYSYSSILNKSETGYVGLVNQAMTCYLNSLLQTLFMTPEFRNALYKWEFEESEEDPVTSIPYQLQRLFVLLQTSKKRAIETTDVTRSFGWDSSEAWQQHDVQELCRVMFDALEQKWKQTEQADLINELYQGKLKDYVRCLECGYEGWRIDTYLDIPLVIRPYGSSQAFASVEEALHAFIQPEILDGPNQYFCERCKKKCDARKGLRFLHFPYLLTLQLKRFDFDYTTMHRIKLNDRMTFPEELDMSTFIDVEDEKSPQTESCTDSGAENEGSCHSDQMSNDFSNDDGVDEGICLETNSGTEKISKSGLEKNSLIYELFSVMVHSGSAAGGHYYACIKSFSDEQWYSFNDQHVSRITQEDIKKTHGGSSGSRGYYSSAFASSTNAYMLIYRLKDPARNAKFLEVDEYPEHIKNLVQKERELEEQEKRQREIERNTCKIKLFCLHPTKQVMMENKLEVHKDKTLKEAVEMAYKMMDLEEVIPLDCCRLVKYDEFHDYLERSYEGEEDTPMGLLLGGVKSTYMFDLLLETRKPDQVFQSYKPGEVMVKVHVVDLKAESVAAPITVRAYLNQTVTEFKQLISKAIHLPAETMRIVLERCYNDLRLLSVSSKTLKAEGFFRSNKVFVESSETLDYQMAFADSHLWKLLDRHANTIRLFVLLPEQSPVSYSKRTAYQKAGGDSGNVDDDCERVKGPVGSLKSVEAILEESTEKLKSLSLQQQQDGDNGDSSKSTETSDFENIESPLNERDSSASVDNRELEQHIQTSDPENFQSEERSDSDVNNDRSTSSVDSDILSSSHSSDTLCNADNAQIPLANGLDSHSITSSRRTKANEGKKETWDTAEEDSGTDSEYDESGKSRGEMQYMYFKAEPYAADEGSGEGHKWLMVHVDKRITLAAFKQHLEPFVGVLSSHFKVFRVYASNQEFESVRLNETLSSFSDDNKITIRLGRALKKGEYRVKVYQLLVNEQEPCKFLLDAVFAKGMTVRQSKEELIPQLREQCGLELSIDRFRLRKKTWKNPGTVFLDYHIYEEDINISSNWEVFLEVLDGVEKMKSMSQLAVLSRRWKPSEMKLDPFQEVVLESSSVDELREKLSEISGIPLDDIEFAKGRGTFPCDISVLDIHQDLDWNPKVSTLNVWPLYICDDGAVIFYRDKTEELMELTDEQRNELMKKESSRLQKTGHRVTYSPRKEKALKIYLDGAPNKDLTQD
How it was run: as §1

[4] = molecular target: T3, USP48 (UniProt Q86UV5)
T3 sequence (whole entry): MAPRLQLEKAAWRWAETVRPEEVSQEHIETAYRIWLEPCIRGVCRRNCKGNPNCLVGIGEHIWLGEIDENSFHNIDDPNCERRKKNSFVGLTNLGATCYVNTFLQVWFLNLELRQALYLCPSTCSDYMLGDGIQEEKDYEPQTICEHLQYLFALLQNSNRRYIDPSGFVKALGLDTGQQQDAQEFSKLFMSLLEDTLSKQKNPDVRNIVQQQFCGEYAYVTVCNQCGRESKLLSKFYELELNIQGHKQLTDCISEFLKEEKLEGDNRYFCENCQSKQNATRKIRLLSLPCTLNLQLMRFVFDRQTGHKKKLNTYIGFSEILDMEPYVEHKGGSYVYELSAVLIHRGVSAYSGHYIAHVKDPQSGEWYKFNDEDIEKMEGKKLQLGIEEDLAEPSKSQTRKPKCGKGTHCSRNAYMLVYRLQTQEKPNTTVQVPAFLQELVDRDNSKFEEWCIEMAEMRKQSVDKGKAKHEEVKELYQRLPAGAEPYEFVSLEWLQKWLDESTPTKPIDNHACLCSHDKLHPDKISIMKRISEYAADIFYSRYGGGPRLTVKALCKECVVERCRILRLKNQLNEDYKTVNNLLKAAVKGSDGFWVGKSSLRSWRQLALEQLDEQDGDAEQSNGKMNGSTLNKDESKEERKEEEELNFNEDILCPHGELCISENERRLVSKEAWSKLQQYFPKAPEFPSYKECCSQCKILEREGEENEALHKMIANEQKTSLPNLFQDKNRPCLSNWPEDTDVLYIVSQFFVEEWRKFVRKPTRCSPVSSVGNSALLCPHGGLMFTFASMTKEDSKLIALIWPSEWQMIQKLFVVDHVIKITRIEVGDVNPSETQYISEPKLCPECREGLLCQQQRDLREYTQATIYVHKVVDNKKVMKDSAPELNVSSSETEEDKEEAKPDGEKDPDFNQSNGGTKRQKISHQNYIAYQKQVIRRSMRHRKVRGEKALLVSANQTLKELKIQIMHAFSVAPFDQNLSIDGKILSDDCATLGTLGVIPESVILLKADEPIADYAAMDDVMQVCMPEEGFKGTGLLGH
How it was run: as §1

[5] = molecular target: T4, USP5 (UniProt P45974)
T4 sequence (whole entry): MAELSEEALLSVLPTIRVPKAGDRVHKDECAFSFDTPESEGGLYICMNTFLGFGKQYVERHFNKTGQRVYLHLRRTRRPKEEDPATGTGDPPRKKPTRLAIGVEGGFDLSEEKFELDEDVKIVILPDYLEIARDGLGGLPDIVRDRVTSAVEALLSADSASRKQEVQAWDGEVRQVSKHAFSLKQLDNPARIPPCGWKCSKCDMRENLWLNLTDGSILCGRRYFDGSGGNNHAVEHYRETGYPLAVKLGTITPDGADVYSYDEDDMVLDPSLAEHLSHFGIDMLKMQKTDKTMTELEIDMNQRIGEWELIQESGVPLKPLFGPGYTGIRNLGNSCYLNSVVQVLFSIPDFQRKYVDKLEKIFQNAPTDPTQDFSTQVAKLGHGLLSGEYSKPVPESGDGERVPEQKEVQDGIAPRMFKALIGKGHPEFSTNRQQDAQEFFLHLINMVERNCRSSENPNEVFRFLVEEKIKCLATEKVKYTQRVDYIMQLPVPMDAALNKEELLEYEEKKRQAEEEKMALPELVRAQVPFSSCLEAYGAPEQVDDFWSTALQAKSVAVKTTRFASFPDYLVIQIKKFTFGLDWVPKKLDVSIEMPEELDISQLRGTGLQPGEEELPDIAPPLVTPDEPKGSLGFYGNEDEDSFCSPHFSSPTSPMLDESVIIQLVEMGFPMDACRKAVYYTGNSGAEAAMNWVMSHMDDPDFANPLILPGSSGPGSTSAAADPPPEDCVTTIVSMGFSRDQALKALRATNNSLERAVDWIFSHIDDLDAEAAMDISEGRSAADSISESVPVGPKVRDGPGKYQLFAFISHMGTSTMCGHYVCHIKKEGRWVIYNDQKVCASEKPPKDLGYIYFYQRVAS
How it was run: as §1

[6] = molecular target: USP54 (UniProt Q70EL1)
Sequence of USP54 (Q70EL1 whole entry): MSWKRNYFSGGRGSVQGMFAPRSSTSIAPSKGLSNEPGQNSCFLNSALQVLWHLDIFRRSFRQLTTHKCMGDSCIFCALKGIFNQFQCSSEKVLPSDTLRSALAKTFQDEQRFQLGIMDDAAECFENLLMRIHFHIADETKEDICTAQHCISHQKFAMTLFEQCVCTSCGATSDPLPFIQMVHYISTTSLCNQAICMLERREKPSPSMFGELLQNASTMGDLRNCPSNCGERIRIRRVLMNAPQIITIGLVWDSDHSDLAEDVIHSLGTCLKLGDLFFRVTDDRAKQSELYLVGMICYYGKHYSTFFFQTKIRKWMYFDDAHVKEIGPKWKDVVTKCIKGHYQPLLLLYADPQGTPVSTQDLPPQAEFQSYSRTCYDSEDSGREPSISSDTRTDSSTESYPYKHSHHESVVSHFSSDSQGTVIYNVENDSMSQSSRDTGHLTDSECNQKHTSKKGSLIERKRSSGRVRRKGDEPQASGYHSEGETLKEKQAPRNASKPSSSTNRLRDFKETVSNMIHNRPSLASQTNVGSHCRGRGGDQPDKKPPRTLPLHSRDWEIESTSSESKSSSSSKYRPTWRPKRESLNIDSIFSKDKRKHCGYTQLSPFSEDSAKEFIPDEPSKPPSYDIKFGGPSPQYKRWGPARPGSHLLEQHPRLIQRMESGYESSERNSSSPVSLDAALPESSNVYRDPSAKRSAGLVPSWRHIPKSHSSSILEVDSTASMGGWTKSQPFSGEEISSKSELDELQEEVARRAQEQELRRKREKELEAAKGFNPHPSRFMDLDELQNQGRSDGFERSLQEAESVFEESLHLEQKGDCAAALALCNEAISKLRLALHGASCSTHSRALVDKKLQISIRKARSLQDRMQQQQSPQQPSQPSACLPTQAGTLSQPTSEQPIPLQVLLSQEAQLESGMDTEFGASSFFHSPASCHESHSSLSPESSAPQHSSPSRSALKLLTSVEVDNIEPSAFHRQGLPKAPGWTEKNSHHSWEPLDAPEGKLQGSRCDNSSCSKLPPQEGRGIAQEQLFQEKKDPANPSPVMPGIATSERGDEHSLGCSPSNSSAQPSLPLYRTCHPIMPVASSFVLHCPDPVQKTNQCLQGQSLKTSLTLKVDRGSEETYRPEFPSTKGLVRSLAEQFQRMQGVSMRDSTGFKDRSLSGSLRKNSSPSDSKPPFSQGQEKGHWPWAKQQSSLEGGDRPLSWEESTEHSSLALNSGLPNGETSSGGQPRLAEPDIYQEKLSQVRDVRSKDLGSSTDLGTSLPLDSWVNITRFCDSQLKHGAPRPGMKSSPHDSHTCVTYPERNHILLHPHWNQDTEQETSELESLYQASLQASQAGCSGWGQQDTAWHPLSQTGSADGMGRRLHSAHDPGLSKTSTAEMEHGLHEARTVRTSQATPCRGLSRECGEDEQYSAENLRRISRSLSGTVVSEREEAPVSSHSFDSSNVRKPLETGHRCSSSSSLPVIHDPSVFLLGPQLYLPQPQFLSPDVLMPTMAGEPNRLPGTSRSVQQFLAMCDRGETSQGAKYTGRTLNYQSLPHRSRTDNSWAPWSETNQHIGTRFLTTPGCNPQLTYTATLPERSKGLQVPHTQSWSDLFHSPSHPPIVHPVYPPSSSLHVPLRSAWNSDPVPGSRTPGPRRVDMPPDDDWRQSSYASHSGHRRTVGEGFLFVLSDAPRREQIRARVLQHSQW
How it was run: as §1

[7] = molecular target: USP7 (UniProt Q93009)
Sequence of USP7 (Q93009 whole entry, looked up): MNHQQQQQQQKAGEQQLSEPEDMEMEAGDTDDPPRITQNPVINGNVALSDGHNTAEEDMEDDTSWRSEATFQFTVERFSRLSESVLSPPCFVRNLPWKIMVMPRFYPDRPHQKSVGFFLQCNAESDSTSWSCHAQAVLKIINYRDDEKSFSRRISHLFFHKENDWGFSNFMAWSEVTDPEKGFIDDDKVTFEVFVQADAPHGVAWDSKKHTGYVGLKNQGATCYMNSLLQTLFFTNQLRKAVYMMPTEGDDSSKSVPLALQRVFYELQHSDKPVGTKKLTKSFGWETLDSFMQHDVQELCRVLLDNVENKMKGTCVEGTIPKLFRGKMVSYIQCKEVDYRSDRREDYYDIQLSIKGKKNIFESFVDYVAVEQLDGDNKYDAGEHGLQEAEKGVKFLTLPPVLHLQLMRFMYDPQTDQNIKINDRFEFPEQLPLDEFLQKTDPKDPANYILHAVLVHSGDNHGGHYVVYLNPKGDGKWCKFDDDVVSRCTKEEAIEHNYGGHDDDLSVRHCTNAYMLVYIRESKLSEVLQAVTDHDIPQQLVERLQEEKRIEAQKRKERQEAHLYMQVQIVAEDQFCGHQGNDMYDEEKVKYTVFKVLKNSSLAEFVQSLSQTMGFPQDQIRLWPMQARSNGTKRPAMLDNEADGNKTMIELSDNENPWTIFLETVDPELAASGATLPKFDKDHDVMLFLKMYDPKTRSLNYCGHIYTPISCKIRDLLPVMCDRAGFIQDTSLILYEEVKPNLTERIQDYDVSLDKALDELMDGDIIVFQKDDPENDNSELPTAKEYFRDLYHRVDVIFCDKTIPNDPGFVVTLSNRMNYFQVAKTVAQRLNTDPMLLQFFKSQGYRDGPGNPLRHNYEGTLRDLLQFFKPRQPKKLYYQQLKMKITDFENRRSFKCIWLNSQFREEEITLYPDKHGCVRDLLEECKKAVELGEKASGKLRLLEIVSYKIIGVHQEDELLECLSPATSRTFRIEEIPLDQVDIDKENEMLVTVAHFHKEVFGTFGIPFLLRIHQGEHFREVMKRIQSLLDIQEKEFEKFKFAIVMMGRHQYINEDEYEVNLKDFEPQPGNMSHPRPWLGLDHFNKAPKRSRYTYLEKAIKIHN
How it was run: as §1

[8] = molecular target: T5, USP8 (UniProt P40818)
T5 sequence (whole entry): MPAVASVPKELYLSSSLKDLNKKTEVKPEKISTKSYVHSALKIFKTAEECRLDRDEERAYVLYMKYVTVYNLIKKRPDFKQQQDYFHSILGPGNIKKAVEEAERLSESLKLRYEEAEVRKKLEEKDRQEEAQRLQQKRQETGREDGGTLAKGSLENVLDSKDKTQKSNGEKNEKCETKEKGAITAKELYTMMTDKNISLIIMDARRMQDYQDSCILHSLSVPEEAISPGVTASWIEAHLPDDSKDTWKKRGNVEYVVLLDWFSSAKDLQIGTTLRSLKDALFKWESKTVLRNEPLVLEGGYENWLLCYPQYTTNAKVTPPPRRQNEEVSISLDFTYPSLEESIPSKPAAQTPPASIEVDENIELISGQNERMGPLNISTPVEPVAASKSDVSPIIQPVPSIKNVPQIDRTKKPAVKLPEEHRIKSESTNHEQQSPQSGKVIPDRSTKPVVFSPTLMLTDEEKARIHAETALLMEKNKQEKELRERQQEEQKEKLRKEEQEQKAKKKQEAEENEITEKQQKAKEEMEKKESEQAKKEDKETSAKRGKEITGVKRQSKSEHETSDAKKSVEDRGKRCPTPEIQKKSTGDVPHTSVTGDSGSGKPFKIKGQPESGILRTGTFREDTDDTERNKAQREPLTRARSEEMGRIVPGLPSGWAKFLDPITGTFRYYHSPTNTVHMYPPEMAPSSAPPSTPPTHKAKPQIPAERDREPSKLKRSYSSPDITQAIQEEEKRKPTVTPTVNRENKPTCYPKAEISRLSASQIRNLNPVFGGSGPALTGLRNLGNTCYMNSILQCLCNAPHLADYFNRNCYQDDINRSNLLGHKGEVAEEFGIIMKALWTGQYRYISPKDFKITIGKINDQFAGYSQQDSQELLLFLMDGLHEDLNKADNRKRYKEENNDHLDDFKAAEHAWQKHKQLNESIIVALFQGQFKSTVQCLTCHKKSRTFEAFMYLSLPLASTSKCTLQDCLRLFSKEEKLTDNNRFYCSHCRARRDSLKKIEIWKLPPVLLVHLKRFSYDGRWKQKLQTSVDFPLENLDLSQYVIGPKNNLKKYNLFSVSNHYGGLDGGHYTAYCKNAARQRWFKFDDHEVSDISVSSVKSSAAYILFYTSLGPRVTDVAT
How it was run: as §1

Measured: log2 ratio of Biotin-Ahx-Ub-VS probe labelling

O=C(CCl)NCC1(c2ccccc2)CC1
inactive: [1] -0.475 | [2] 0.0609 | [3] -0.388 | [4] -0.502 | [5] 0.023 | [6] 0.574 | [7] -0.075 | [8] -0.144
